The panel holds about 83,000 compounds, 20% with a hit somewhere; the sample as a whole holds those more often.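 Single-dose data. Exposure time 48 hours. Values below 10 considered active.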 The source made the active and inactive calls.
Legend:
Assay in all cases: NCI-60 one-dose screen, 48 h (100 = growth as untreated, 0 = no growth, -100 = all killed)
Conditions in all cases: 10 µM unless noted
T-47D breast = system: T-47D breast
BT-549 breast = system: BT-549 breast
MDA-MB-435 melanoma = system: MDA-MB-435 melanoma
SW-620 colon = system: SW-620 colon
MCF7 breast = system: MCF7 breast
HCT-116 colon = system: HCT-116 colon
HCC-2998 colon = system: HCC-2998 colon
KM12 colon = system: KM12 colon

Measured: growth

COc1cc2nc3cc([N+](=O)[O-])ccc3c(NCCCNCC(C)(C)O)c2cc1OC
active: T-47D breast -40.6% | BT-549 breast -71.3% | MDA-MB-435 melanoma -85.8% | SW-620 colon -11.8% | MCF7 breast -33.5% | HCT-116 colon -46% | HCC-2998 colon -70.2% | KM12 colon -47.2%

Cl/C(=N\Nc1ccccc1)c1ccccc1
inactive: T-47D breast 89.9% | BT-549 breast 98.8% | MDA-MB-435 melanoma 80.6% | SW-620 colon 105% | MCF7 breast 87.4% | HCT-116 colon 102% | HCC-2998 colon 102%

C=C1CC2(OC1=O)C(=O)N(CCCCCCCN1C(=O)C3(CC(=C)C(=O)O3)c3ccccc31)c1ccccc12 (centres undefined)
active: MDA-MB-435 melanoma 6.35% | SW-620 colon -49.8% | MCF7 breast -4.01% | HCT-116 colon -21.8%
inactive: T-47D breast 22.5% | BT-549 breast 35.2% | HCC-2998 colon 82.5% | KM12 colon 73.6%

CC1=CC(=O)CC(C)(C)[C@@]1(O)/C=C/[C@@H](C)O
inactive: T-47D breast 91.7% | BT-549 breast 105% | MDA-MB-435 melanoma 102% | SW-620 colon 105% | MCF7 breast 84.6% | HCT-116 colon 101% | HCC-2998 colon 94.7% | KM12 colon 102%

COc1ccc(-c2c3c(nc4n[nH]c(-c5ccc(Cl)cc5)c24)-c2ccccc2C(=O)C3=O)cc1
active: MDA-MB-435 melanoma -86.2% | SW-620 colon -66.1% | MCF7 breast 1.77% | HCT-116 colon -44.5% | HCC-2998 colon -25.5% | KM12 colon -20.6%
inactive: T-47D breast 17% | BT-549 breast 20.5%

COc1ccc(-c2c(C)noc2-c2ccc(O)cc2O)cc1
inactive: T-47D breast 86.9% | BT-549 breast 112% | MDA-MB-435 melanoma 87.1% | SW-620 colon 69.5% | MCF7 breast 67.6% | HCT-116 colon 77.9% | HCC-2998 colon 111% | KM12 colon 64.4%

CCCCCCCCCCNC(=O)CCl
inactive: T-47D breast 41.1% | BT-549 breast 49% | MDA-MB-435 melanoma 89.6% | SW-620 colon 93.3% | MCF7 breast 74.5% | HCT-116 colon 69.3% | HCC-2998 colon 84.4% | KM12 colon 67.4%

COc1ccc(N(Cc2cc(OC)c(OC)c(OC)c2)C2OC(=O)c3ccccc32)cc1 (centres undefined)
inactive: T-47D breast 45.8% | BT-549 breast 66.1% | SW-620 colon 20.3% | MCF7 breast 16.4% | HCT-116 colon 23% | HCC-2998 colon 43.9% | KM12 colon 27.7%
active: MDA-MB-435 melanoma -55%

OCC1C2C=CC(C2)C1CO (centres undefined)
inactive: T-47D breast 153% | BT-549 breast 98.7% | MDA-MB-435 melanoma 109% | SW-620 colon 98% | MCF7 breast 111% | HCT-116 colon 96.7% | HCC-2998 colon 125% | KM12 colon 106%

Cc1ccc(-c2nc(/C=N/Nc3cc(C)nc4ccc(Cl)cc34)c(C)o2)cc1
inactive: BT-549 breast 97%
active: T-47D breast -74.4% | MDA-MB-435 melanoma -95.6% | SW-620 colon -70.2% | MCF7 breast -84.4% | HCT-116 colon -54.3% | HCC-2998 colon -53.3% | KM12 colon -58.3%

Cc1ccc(SCN2CCN(c3cccc(Cl)c3)CC2)cc1
inactive: T-47D breast 86.7% | BT-549 breast 62.7% | MDA-MB-435 melanoma 89.7% | SW-620 colon 107% | MCF7 breast 85.2% | HCT-116 colon 91.6% | HCC-2998 colon 100% | KM12 colon 104%

Cc1ccc(N)cc1F
inactive: T-47D breast 184% | BT-549 breast 116% | MDA-MB-435 melanoma 100% | SW-620 colon 107% | MCF7 breast 94.2% | HCT-116 colon 86.8% | HCC-2998 colon 106% | KM12 colon 99.7%

Cc1cc(Nc2nc(N3CCNCC3)nc3ccccc23)n[nH]1
inactive: T-47D breast 93% | BT-549 breast 88.6% | MDA-MB-435 melanoma 73% | SW-620 colon 103% | MCF7 breast 87% | HCT-116 colon 80% | HCC-2998 colon 92.4% | KM12 colon 26.7%

O=C1/C(=C/c2ccc(Cl)cc2Cl)CN(S(=O)(=O)c2ccccc2)C/C1=C\c1ccc(Cl)cc1Cl
inactive: T-47D breast 23.7% | MCF7 breast 13.9%
active: BT-549 breast -72.8% | MDA-MB-435 melanoma 3.98% | SW-620 colon -15.2% | HCT-116 colon -84% | HCC-2998 colon -15.3% | KM12 colon -57.2%

O=[N+]([O-])c1cccc(C2CC(c3ccccc3)=Nc3ccccc3S2)c1 (centres undefined)
inactive: T-47D breast 84.9% | BT-549 breast 78.5% | MDA-MB-435 melanoma 112% | SW-620 colon 25.6% | MCF7 breast 16.2% | HCT-116 colon 47.9% | HCC-2998 colon 108% | KM12 colon 35.7%
